Here are results for 40 compounds from PubChem BioAssay (NCATS).

Structures are written as SMILES. Values without a mark were called inactive. Inconclusive results are not listed. The source made the active and inactive calls. Calls follow the shape of the dose curve; as a rule, active = well fitted curve in the direction sought with a large enough effect; inconclusive = small, poorly fitted or top-dose-only effect, or another doubt; inactive = no such curve, though single readings can be large; an effect the other way counts as inactive or inconclusive.

A short description of assay [1]: qHTS assay for measurement of the activity of small molecule inhibitors on Zika virus induced Caspase-3 activity in human iPSC derived neural progenitor cells (hNPCs) (AID 1224857). Also: % of control where 0% means no effect; nearly all actives have a fitted effect of over 65% in size. Summed up:
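Human iPSC-derived neural progenitor cells pretreated 1 hr with compounds, then infected with Zika virus (2 FFU/cell) for 6 hours at 37 C. Caspase-3/7 measured by Caspase-Glo luminescence; % inhibition calculated from induction scaled to uninfected (0%) and infected (100%) wells.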

Assay [2] in a line: qHTS assay for measurement of the activity of small molecule inhibitors on Zika virus induced Caspase-3 activity in human astrocytoma cells (AID 1224859).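 Also: plate controls were ZIKV-infected untreated cells for no effect and uninfected cells for full effect.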 The method, boiled down:
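SNB-19 astrocytoma cells, 250/well, pretreated 1 h with compounds, then Zika virus at 2 FFU/cell for 6 h at 37 C; Caspase-Glo 3/7 luminescence after 30 min; percent inhibition normalised to uninfected and infected controls.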

Assay [3] in a line: qHTS assay to identify small molecule inhibitors of chordoma cells - UCH-2 (AID 1259356). Also: series mostly up to about 46 µM; % is scaled to controls: 0 for no effect and ±100 for the full control effect.
Assay [4] in a line: qHTS assay to identify small molecule inhibitors of chordoma cells - UCH-1 (AID 1259355). Also: % is scaled to controls: 0 for no effect and ±100 for the full control effect; nearly all actives have a fitted effect of over 55% in size. Summed up: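 Seed 800 cells per well; incubate overnight at 37 C, 5% CO2. Add test compounds (15 concentrations), then the auranofin–topoisomerase-agent combination. Incubate 48hr, add CellTiter-Glo, wait 30min, read luminescence.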
Assay [5] can be described thus: qHTS Screen of the MIPE 4.0 Collection Against Ewings Sarcoma (RDES) (AID 1259252). Also: nearly all actives have a fitted effect of over 35% in size. Also: potency is read from the fitted curve at half-maximal effect. Summed up: (§1)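 After a 4 h attachment period in RPMI/5% FBS, cells were pin-dosed with test compounds; DMSO served as negative and 9.2 uM bortezomib (final) as positive control. Luminescent CellTiter-Glo signal at 48 h defined viability.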
Assay [6] in a line: qHTS Screen of the MIPE 4.0 Collection Against Ewings Sarcoma (TC71) (AID 1259253). Also: nearly all actives have a fitted effect of over 40% in size. Also: potency is read from the fitted curve at half-maximal effect. An excerpt: There is a large unmet medical need for treatments for Ewing sarcoma, a pediatric sarcoma. We sought to identify compounds that inhibited Ewing sarcoma cells in vitro with the goal to then test promising drugs in two drug combinations in vitro to look for synergistic drug combinations. Promising combinations would then proceed to additional validation, including in vivo testing.
Using the NCATS developed oncology compound library called the Mechanism of Interrogation Plate (MIPE), four Ewing sarcoma cell lines were evaluated (TC32, TC71, RDES, EW8). Compounds, in a 12-point titration series, were incubated with cells for 48 hours and the read out was cell viability (CellTiter-Glo from Promega). These initial experiments were used to select appropriate concentrations of each single agent for subsequent two-drug matrix combinations such that the concentrations in the matrices would span both activity and non-activity.
Cells, in the log phase of growth, were seeded in 5 uL of RPMI plus 5% FBS, […] L-glutamine, 100 U/ml penicillin and 100 ug/ml streptomycin into 1536-well solid-bottom white tissue culture treated Greiner Bio One Plates (789173-F) using a MultiDrop Combi (Thermofisher Scientific) dispenser and a small sterile cassette. One column was media alone to be used as a :"no cells" control. The plates were then covered with sterilized stainless steel gasketed lids from Kalypsys. After allowing cells to attach for 4 hours, 23 nL of test compound or control (negative control DMSO and positive control 9.2 uM Bortezomib-final) were added from a 1536-well polypropylene compound source plate to each well using a 1536 head pin tool from Kalypsys. Cells were then incubated for 48 hours at 37C, 95% relative humidity and 5% CO2. After 48 hours, plates were removed from the incubator and 3 uL of CellTiter-Glo (Promega) was added using an Aurora Flying Reagent Dispenser Bioraptor. Plates were incubated at room temperature for 10 minutes prior to reading the luminescence on the Viewlux (PerkinElmer). The relative luciferase units are used to calculate the percent activity using the activity of DMSO in the cells and no cells columns for normalization of no inhibition and full inhibition respectively.

Assay [7] in a line: qHTS Screen of the MIPE 4.0 Collection Against Ewings Sarcoma (TC32) (AID 1259256). Also: nearly all actives have a fitted effect of over 45% in size. Also: potency is read from the fitted curve at half-maximal effect. The method, boiled down: as §1
Assay [8] is described as follows: qHTS Screen of the MIPE 4.0 Collection Against Ewings Sarcoma (EW8) (AID 1259255).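 Also: 100% = DMSO-treated cells and 0% = medium-only wells without cells; nearly all actives have a fitted effect of over 35% in size.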 Summed up:
as §1

The nature of assay [9]: Identifying Small Molecule Inhibitors of Pancreatic Cancer Stem Cells (SN12C, Adherent) (AID 1259358).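 Also: cell survival measured after 48 h of compound exposure.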 The method, boiled down:
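Adherent (2D) versus sphere (3D) formats; spheres generated 14 d in SCM beforehand. Compound transferred by pin tool after 4 h, 48 h incubation, CellTiter-Glo endpoint.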

Assay [10] can be described thus: Identifying Small Molecule Inhibitors of Pancreatic Cancer Stem Cells (SN12C, Spheroid) (AID 1259360).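 Also: 100% = DMSO-treated cells and 0% = wells without cells.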 Summed up: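 Pre-formed 14-day tumor spheroids or adherent cells dosed and incubated 48 h, 37C, 5% CO2. Viability assessed by CellTiter-Glo.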

For `COc1ccc2c(c1OC)C(=O)O[C@H]2[C@@H]1c2cc3c(cc2CCN1C)OCO3`, the result in assay [1], in assay [2] and in assay [3] was inactive.

As for `O=C1CN=C(c2ccccc2)c2cc([N+](=O)[O-])ccc2N1`, the call in assay [1], in assay [2], in assay [4] and in assay [3] was inactive.

For `C=CCN1C[C@H](C)N([C@H](c2ccc(C(=O)N(CC)CC)cc2)c2cccc(OC)c2)C[C@H]1C`, the outcome in assay [1], in assay [2], in assay [4] and in assay [3] was inactive.

Consider `O=C1c2ccccc2C(=O)C1C(=O)C(c1ccccc1)c1ccccc1`, for which the compound was classed as inactive in assay [1], in assay [2], in assay [4] and in assay [3].

For `Nc1ccc([As](=O)(O)O)cc1`, the compound was called inactive in assay [1], in assay [2], in assay [4] and in assay [3].

In the case of `CC(C)=CC1C(C(=O)OCN2C(=O)C3=C(CCCC3)C2=O)C1(C)C` (centres undefined), the compound was classed as inactive in [1], in assay [2], in assay [4] and in assay [3].

With `NC(=O)CS(=O)C(c1ccccc1)c1ccccc1` (centres undefined), the compound was called inactive in assay [1], in [2], in [4] and in [3].

As to `CCC1(CC)C(=O)C=CNC1=O`, the result in assay [1], in assay [2], in assay [4] and in [3] was inactive.

Turning to `COC1CC(=C(c2cccs2)c2cccs2)C[N+](C)(C)C1` (centres undefined), the compound was classed as inactive in assay [1], in [2], in assay [4] and in assay [3].

In the case of `C[C@](O)(CS(=O)(=O)c1ccc(F)cc1)C(=O)Nc1ccc(C#N)c(C(F)(F)F)c1`, the compound was called inactive in [1], in [4] and in assay [3]. The Potency in assay [5] was 1.87 µM (active); in assay [6], 3.72 µM (active); in assay [7] it was 4.69 µM (active).

With `CC(C)NC(C)C`, the compound was called inactive in [1], in assay [2], in assay [4] and in assay [3].

`CC(=O)NC1CCSC1=O` (centres undefined): the result in assay [1], in [2], in assay [4] and in assay [3] was inactive.

Turning to `C[C@]12CC[C@@H]3c4ccc(OC(=O)N(CCCl)CCCl)cc4CC[C@H]3[C@@H]1CC[C@@H]2O`, the compound was classed as inactive in assay [1], in [2], in assay [4] and in [3].

With `COP(=S)(OC)Oc1ccc(S(=O)(=O)N(C)C)cc1`, the call in [1], in assay [2] and in assay [3] was inactive.

Turning to `O=c1[nH]oc2c1CCNC2`, the call in assay [1], in assay [2], in assay [4] and in assay [3] was inactive.

In the case of `CCC(C)(C)c1ccc(O)cc1`, the result in assay [1], in [2], in assay [4] and in assay [3] was inactive.

Take `CC(C)N(CCC(C(N)=O)(c1ccccc1)c1ccccn1)C(C)C` (centres undefined): the compound was classed as inactive in assay [1], in assay [2], in [4] and in assay [3].

In the case of `NC(=O)c1cc([N+](=O)[O-])cc([N+](=O)[O-])c1`, the compound was classed as inactive in assay [1], in [2], in [4] and in assay [3].

As for `CN1C(=O)NC(=O)C(C)(C2=CCCCC2)C1=O` (centres undefined), the result in assay [1], in assay [2], in assay [4] and in [3] was inactive.

Regarding `O=[N+]([O-])O[C@H]1CO[C@H]2[C@@H]1OC[C@H]2O[N+](=O)[O-]`, the compound was called inactive in [1], in assay [2], in [4] and in assay [3].

As to `Cc1ncsc1CCCl`, the compound was called inactive in assay [1], in assay [2], in assay [4] and in assay [3].

For the compound `CN1C(=O)COc2c(C(=O)NC3CN4CCC3CC4)cc(Cl)cc21` (centres undefined), the compound was called inactive in assay [1], in assay [8], in assay [4] and in assay [3]. In addition, the Potency entry in [5], in assay [6] and in [7] was “inactive” throughout.

Consider `Clc1ccc2c(c1)C(c1ccccc1)=NCc1nncn1-2`, for which the compound was classed as inactive in [4] and in assay [3].

Consider `c1ccc2c(c1)sc1ccccc12`, for which the outcome in [1], in assay [4] and in [3] was inactive.

With `NNc1ccccc1`, the result in [1], in assay [4] and in [3] was inactive.

Consider `C#C[C@]1(O)CC[C@H]2[C@@H]3CCC4=CC(=O)CC[C@]4(C)[C@H]3CC[C@@]21C`, for which the outcome in [1], in [4] and in [3] was inactive.

As for `CN1C(=O)CC(=O)N(c2ccccc2)c2cc(Cl)ccc21`, the call in [4] and in assay [3] was inactive.

For `O=c1oc2ccccc2c(O)c1Cc1c(O)c2ccccc2oc1=O`, the outcome in [1], in [4] and in [3] was inactive.

For `COC(=O)C(c1ccccc1)C1CCCCN1` (centres undefined), the compound was classed as inactive in assay [4] and in assay [3].

Turning to `Clc1ccc(C(c2ccc(Cl)cc2)C(Cl)(Cl)Cl)cc1`, the result in assay [1], in [4] and in [3] was inactive.

In the case of `CN=C1CN(O)C(c2ccccc2)=c2cc(Cl)ccc2=N1`, the result in assay [4] and in assay [3] was inactive.

Turning to `CC(C)(C)NCC(O)c1ccccc1Cl` (centres undefined), the compound was classed as inactive in assay [1] and in assay [3]. Moreover, the activity, negative = inhibition in assay [4] is 11.9% [at 9.21 µM].

As for `CCCCCN(C)CCC(O)(P(=O)(O)O)P(=O)(O)O`, the call in assay [1], in assay [4] and in [3] was inactive.

Consider `O=P1(N(CCCl)CCCl)NCCCO1` (centres undefined), for which the result in assay [1], in [8], in [4], in assay [3], in [9] and in [10] was inactive. In addition, the Potency entry in assay [6] is “inactive”. Also, in assay [7], the Potency is 0.0021 µM (active).

Consider `Cc1nnc2n1-c1ccc(Cl)cc1C(c1ccccc1)=NC2`, for which the outcome in assay [3] was inactive.

As to `Nc1nc(N)nc(NC2CC2)n1`, the compound was called inactive in assay [1], in [4] and in assay [3].

In the case of `C[C@]12CCC(=O)C=C1CC[C@@H]1[C@@H]2CC[C@]2(C)C(=O)CC[C@@H]12`, the call in assay [1], in assay [4] and in [3] was inactive.

`CC(C)C[C@H](CN)CC(=O)O`: the result in assay [1], in assay [8] and in assay [3] was inactive. Moreover, the Potency result in [5] is “inactive”.

For `COc1ccc2c(c1)C13CCCC[C@@H]1C(C2)N(C)CC3` (some centres undefined), the outcome in assay [4] and in assay [3] was inactive.

On to `COP(=S)(OC)Oc1ccc(SC)c(C)c1`, for which the compound was called inactive in assay [1], in [4] and in [3].
